Source: the supplement of paper PMC9446081
± gives the standard deviation of the averaged measurements.

How the values were obtained:
Assay in all cases: relative enzymatic activity vs untreated control (fraction); higher = less inhibition
Details in all cases: 100 µM; incubation time: 2 h at 37 C
[1] = test system: DNA gyrase
Experimental: (§1)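 In vitro enzymatic inhibition assays (ProFoldin kits) for 12 purified essential E. coli enzymes or complexes, each treated with 218 active antibacterial compounds at 100 µM for 2 h at 37°C. Read-outs were fluorescence or absorbance (phosphate detection, dye binding), converted to activity via standard curves and expressed relative to untreated DMSO controls.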

[2] = target: DNA helicase (UniProt P0ACB1)
Experimental: as §1

[3] = target: DNA ligase (UniProt B1XA82)
Experimental: as §1

[4] = target: DNA polymerase (UniProt P10443)
Experimental: as §1

[5] = target: DNA primase (UniProt P0ABS7)
Experimental: as §1

[6] = target: GlmU (UniProt A7ZTU1)
Experimental: as §1

[7] = target: Guanlyate kinase (UniProt Q0TBG1)
Experimental: as §1

[8] = target: MurA (UniProt Q3YX52)
Experimental: as §1

[9] = target: T1, MurD (UniProt P14900)
T1 sequence (whole entry): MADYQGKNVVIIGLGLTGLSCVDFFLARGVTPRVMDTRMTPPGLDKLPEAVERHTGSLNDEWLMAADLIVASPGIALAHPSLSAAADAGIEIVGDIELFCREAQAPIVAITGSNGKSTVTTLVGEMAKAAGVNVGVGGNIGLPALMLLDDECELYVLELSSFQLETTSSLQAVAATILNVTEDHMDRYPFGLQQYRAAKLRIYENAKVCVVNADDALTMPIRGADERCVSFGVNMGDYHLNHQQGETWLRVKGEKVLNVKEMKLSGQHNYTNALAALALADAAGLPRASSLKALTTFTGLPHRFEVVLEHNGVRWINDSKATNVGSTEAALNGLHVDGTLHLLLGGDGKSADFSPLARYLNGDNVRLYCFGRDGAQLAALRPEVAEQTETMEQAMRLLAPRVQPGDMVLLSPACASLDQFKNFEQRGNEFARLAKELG
Experimental: as §1

[10] = target: T2, MurF (UniProt P11880)
T2 sequence (whole entry): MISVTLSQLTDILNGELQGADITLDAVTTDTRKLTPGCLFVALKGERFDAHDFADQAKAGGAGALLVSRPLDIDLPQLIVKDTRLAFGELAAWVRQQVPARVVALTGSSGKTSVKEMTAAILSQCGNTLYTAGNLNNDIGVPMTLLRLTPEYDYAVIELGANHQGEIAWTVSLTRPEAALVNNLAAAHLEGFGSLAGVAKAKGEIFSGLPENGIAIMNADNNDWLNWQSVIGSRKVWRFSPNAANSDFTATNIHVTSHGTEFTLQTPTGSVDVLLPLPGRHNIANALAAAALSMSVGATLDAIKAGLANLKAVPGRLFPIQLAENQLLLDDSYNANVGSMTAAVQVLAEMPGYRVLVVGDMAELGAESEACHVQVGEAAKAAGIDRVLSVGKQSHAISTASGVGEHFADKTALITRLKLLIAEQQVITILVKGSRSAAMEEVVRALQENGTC
Experimental: as §1

[11] = test system: RNA polymerase
Experimental: as §1

Chain of DNA helicase (P0ACB1 whole entry): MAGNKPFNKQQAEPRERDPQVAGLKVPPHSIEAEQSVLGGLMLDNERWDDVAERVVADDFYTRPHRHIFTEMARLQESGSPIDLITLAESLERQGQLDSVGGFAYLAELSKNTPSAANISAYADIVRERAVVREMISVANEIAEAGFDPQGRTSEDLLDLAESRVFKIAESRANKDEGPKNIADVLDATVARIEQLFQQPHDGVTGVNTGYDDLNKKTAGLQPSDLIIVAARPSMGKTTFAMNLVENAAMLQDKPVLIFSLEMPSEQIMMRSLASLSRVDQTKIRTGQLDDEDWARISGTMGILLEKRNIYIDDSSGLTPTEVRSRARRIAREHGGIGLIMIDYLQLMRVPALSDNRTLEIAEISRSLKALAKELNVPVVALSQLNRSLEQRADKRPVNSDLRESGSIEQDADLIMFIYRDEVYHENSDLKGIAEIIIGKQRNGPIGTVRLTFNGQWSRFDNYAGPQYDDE
Chain of DNA primase (P0ABS7 whole entry): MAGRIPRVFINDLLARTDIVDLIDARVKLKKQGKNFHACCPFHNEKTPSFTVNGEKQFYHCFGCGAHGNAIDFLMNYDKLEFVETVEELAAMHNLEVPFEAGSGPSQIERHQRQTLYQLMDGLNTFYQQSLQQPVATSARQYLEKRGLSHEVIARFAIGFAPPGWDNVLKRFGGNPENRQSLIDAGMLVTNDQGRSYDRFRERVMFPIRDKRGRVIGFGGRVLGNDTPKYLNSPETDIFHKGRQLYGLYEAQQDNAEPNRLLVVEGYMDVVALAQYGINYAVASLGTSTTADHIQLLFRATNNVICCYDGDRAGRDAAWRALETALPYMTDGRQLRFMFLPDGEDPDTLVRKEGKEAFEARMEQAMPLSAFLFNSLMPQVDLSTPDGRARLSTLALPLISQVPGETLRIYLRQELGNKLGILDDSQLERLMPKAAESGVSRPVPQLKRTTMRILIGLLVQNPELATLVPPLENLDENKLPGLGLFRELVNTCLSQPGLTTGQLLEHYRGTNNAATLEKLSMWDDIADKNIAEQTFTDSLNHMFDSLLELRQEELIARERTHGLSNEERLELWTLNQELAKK
Chain of DNA polymerase (P10443 whole entry): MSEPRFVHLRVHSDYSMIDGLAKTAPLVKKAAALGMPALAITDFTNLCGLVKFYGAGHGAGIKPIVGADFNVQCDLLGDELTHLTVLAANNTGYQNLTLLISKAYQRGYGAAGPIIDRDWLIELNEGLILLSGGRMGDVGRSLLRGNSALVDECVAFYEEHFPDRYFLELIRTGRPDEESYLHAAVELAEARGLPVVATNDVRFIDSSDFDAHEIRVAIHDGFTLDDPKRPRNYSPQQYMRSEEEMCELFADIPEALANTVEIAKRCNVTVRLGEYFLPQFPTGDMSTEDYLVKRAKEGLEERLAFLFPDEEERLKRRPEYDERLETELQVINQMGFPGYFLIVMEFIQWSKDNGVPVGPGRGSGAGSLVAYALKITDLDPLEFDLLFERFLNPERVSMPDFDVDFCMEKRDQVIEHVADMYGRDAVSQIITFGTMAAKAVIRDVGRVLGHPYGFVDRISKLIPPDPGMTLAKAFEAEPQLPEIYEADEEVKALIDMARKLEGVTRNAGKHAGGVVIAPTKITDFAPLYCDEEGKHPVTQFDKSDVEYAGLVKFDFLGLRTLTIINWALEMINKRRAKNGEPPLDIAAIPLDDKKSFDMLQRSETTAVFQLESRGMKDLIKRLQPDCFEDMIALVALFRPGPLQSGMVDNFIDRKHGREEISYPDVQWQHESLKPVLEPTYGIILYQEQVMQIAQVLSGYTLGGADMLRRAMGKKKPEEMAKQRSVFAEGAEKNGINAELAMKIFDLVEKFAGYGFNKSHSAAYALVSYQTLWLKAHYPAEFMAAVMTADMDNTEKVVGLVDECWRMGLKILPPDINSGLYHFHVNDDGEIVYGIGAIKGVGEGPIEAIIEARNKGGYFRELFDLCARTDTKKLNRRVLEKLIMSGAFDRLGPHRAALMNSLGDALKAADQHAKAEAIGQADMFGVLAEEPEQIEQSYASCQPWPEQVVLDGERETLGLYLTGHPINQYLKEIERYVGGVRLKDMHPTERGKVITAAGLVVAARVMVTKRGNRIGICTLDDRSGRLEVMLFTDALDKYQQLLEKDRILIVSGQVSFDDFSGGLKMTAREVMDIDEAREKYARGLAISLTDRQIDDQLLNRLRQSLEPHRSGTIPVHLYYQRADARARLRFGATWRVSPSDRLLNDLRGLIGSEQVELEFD
Chain of Guanlyate kinase (Q0TBG1 whole entry): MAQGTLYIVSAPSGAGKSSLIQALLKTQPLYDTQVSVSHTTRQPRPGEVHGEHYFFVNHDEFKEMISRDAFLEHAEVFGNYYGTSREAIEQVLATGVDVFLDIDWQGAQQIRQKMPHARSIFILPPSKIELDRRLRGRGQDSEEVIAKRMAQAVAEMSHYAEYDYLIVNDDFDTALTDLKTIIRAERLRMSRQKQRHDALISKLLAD
Chain of DNA ligase (B1XA82 whole entry): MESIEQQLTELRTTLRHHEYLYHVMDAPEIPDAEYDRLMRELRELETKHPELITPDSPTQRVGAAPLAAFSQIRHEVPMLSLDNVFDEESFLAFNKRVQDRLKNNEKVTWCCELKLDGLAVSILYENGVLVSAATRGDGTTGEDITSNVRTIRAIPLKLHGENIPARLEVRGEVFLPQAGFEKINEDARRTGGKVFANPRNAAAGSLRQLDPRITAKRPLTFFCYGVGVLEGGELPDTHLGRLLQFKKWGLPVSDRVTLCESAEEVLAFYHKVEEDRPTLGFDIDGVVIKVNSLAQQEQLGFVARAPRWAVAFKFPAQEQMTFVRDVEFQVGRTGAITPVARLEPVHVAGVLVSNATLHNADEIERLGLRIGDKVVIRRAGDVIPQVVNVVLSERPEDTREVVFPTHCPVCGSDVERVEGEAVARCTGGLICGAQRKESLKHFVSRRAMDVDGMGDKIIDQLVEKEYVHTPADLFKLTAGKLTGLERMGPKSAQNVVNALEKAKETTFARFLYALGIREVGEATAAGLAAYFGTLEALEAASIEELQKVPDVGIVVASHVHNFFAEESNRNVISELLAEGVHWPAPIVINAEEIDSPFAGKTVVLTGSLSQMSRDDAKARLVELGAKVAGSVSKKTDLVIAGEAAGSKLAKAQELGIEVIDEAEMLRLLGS
Chain of GlmU (A7ZTU1 whole entry, looked up): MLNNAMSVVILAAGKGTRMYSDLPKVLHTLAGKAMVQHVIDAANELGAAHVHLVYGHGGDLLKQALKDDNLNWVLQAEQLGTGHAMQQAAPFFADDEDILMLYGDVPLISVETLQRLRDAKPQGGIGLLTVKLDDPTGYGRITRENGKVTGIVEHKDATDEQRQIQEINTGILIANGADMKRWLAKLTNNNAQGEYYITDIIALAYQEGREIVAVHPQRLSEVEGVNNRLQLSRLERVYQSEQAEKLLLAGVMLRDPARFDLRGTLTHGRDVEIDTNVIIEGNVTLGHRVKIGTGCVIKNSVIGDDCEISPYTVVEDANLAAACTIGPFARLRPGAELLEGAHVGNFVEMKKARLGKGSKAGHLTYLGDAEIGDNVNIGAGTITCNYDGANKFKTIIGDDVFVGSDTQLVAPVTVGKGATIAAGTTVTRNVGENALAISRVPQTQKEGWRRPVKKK
Chain of MurA (Q3YX52 whole entry): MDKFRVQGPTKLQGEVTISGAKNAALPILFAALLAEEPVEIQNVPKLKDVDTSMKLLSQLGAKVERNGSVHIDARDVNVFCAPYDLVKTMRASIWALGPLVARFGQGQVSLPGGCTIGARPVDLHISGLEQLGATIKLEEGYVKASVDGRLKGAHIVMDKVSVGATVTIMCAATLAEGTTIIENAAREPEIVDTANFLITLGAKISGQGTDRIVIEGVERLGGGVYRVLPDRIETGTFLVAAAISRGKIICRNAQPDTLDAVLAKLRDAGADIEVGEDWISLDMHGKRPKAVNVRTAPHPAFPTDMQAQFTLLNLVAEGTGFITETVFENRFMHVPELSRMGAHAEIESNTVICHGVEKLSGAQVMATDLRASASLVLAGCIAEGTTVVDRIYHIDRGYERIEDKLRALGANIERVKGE

Compound | relative enzymatic activity [1] | relative enzymatic activity [2] | relative enzymatic activity [3] | relative enzymatic activity [4] | relative enzymatic activity [5] | relative enzymatic activity [6] | relative enzymatic activity [7] | relative enzymatic activity [8] | relative enzymatic activity [9] | relative enzymatic activity [10] | relative enzymatic activity [11]
CC1(C)S[C@@H]2[C@H](NC(=O)[C@H](NC(=O)N3CCNC3=O)c3ccccc3)C(=O)N2[C@H]1C(=O)O | 0.794 ± 0.35 | 0.76 ± 0.44 | 0.934 ± 0.038 | 1.06 ± 0.04 | 0.864 ± 0.024 | 0.998 ± 0.033 | 0.935 ± 0.03 | 0.579 ± 0.11 | 0.583 ± 0.4 | 0.954 ± 0.23 | 0.869 ± 0.089
COc1cc2c(cc1OC)C(=O)C(CC1CCN(Cc3ccccc3)CC1)C2.Cl (stereo not drawn) | 0.363 ± 0.072 | 0.802 ± 0.32 | 1.19 ± 0.057 | 1.18 ± 0.28 | 0.713 ± 0.2 | 0.766 ± 0.067 | 0.892 ± 0.1 | 0.486 ± 0.059 | 0.456 ± 0.32 | 0.934 ± 0.17 | 0.85 ± 0.011
CON=C(C(=O)NC1C(=O)N2C(C(=O)O)=C(CSC(=O)c3ccco3)CSC12)c1csc(N)n1.Cl (stereo not drawn) | 0.933 ± 0.033 | 0.388 ± 0.053 | 1.07 ± 0.033 | 0.476 ± 0.67 | 0.657 ± 0.15 | 0.844 ± 0.063 | 0.949 ± 0.12 | 0.0647 ± 0.013 | 0.551 ± 0.37 | 0.95 ± 0.2 | 0.832 ± 0.051
CC(N)O.Cc1cc(CC(C)CC(C)(C)C)n(O)c(=O)c1 (stereo not drawn) | 0.964 ± 0.11 | 0.621 ± 0.26 | 1.17 ± 0.13 | 1.16 ± 0.23 | 0.719 ± 0.22 | 1.095 ± 0.0024 | 0.963 ± 0.12 | 0.844 ± 0.05 | 0.636 ± 0.43 | 0.592 ± 0.82 | 0.884 ± 0.076
N[C@@H]1[C@H]2CN(c3nc4c(cc3F)c(=O)c(C(=O)O)cn4-c3ccc(F)cc3F)C[C@@H]12 | 0.0708 ± 0.1 | 0.354 ± 0.0078 | 1.04 ± 0.084 | 1.14 ± 0.23 | 0.689 ± 0.063 | 0.912 ± 0.029 | 0.937 ± 0.033 | 0.596 ± 0.17 | 0.555 ± 0.39 | 0.928 ± 0.22 | 0.783 ± 0.071
O=[N+]([O-])c1ccc(O)c2ncccc12 | 0.501 ± 0.24 | 0.584 ± 0.12 | 0.808 ± 0.033 | 0.979 ± 0.076 | 0.759 ± 0.023 | 1.03 ± 0.047 | 0.765 ± 0.026 | 0.291 ± 0.12 | 0.588 ± 0.39 | 0.989 ± 0.21 | 0.7483 ± 0.0011
O=C1CN(/N=C/c2ccc([N+](=O)[O-])o2)C(=O)N1 | 0.715 ± 0.42 | 0.621 ± 0.24 | 0.855 ± 0.16 | 0.649 ± 0.36 | 0.764 ± 0.037 | 0.999 ± 0.044 | 0.842 ± 0.048 | 0.665 ± 0.11 | 0.481 ± 0.61 | 0.963 ± 0.21 | 0.745 ± 0.068
NC[C@H]1O[C@H](O[C@H]2[C@H](O)[C@@H](O[C@H]3O[C@H](CO)[C@@H](O)[C@H](N)[C@H]3O)[C@H](N)C[C@@H]2N)[C@H](N)[C@@H](O)[C@@H]1O | 0.315 ± 0.23 | 0.151 ± 0.041 | 0.868 ± 0.093 | 0.916 ± 0.35 | 0.46 ± 0.095 | 0.992 ± 0.076 | 0.3862 ± 0.0032 | 0.686 ± 0.15 | 0.605 ± 0.41 | 0.975 ± 0.24 | 0.781 ± 0.22
